Active and inactive are the calls of the source. Rule for the calls: active = hit-call score of the fitted dose curve at least 0.9, where 1 is the maximum; inactive = score below 0.9.
Legend:
[1] = ATG_GLI_CIS: Attagene CIS-FACTORIAL HepG2 Assay for human Zinc Finger Protein GLI1 (AID 2282945); details: HepG2, Attagene cis-factorial reporter mRNA, GLI element; actives raise or lower the signal
Summary of the method: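 Bidirectional curve fits relative to DMSO, using reporter mRNA levels from RT-PCR plus capillary electrophoresis. Cells were HepG2 transiently carrying cis-regulated reporter constructs, harvested 24 h after dosing.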

[2] = ATG_ISRE_CIS: Attagene CIS-FACTORIAL HepG2 Assay for human Interferon Regulatory Factor 1 (IRF1) binding to an Interferon-Stimulated Response Element (ISRE) (AID 2282948); details: HepG2 ISRE cis-reporter (Attagene), mRNA transcription readout; actives raise or lower the signal
Summary of the method: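 Endogenous transcription factor activity read as reporter transcript abundance via RT-PCR and capillary electrophoresis. HepG2 cells transiently transfected, 24 h chemical exposure. Gain or loss fitted against DMSO baseline.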

[3] = ATG_M_32_CIS: Attagene CIS-FACTORIAL HepG2 Assay for M32 Transcription Factor (Internal Marker) (AID 2282949); details: HepG2 Attagene cis-factorial M32 reporter, mRNA; actives raise or lower the signal;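 note: background control marker of the multiplexed CIS panel rather than a real target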
Summary of the method: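 HepG2 transfectants (cis-regulated reporter transcription units) dosed 24 h. Reporter mRNA by RT-PCR plus CE, analysed as gain or loss relative to DMSO.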

[4] = ATG_M_06_CIS: Attagene CIS-FACTORIAL HepG2 Assay for M06 Transcription Factor (Internal Marker) (AID 2282950); details: HepG2 Attagene CIS-FACTORIAL M06 internal marker reporter; actives raise or lower the signal
Summary of the method: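 HepG2 cells transiently transfected with cis-regulated multiple reporter transcription units were exposed to chemical for 24 h; reporter mRNA was quantified by RT-PCR, 6-FAM primer labelling, HpaI digestion and capillary electrophoresis, fitted bidirectionally against DMSO.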

[5] = molecular target: Hepatocyte nuclear factor 6 (Homo sapiens) (UniProt Q9UBC0); test: ATG_HNF6_CIS: Attagene CIS-FACTORIAL HepG2 Assay for human Hepatocyte Nuclear Factor 6 (HNF6) (AID 2282952); details: HepG2 Attagene cis-factorial HNF6 reporter transcription; actives raise or lower the signal
Summary of the method: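 Activity values derive from bidirectional fitting against DMSO of reporter mRNA levels, measured by capillary electrophoresis of labelled RT-PCR products from HepG2 cells exposed 24 h.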

[6] = molecular target: Heat shock factor protein 1 (Homo sapiens) (UniProt Q00613); test: ATG_HSE_CIS: Attagene CIS-FACTORIAL HepG2 Assay for human Heat Shock Transcription Factor 1 (HSE) (AID 2282953); details: HepG2 HSE cis-reporter, Attagene RNA transcription; actives raise or lower the signal
Summary of the method: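 HepG2 cells transiently transfected with multiple reporter transcription units under cis-regulatory promoter control, measuring endogenous transcription factor activity. After 24 h chemical exposure, reporter mRNA quantified by RT-PCR, fluorescent labelling, HpaI digestion and capillary electrophoresis; bidirectional fit versus DMSO.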

[7] = ATG_MRE_CIS: Attagene CIS-FACTORIAL HepG2 Assay for human Metal Responsive Element (MRE) (AID 2282954); details: HepG2 MRE cis-reporter transcription, Attagene multiplex; actives raise or lower the signal
Summary of the method: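 Endogenous MRE-dependent transcription read as reporter mRNA in transiently transfected human HepG2 cells at 24 h. RNA reverse-transcribed, PCR-amplified, labelled and resolved by capillary electrophoresis; gain or loss relative to DMSO.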

[8] = molecular target: Paired box protein Pax-6 (Homo sapiens) (UniProt P26367); test: ATG_Pax6_CIS: Attagene CIS-FACTORIAL HepG2 Assay for human Paired Box 6 (PAX6) (AID 2282956); details: HepG2 CIS-FACTORIAL PAX6 reporter transcription, RNA readout; actives raise or lower the signal
Summary of the method: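 Read-out is reporter transcript level, measured by RT-PCR with fluorescent primer extension and capillary electrophoresis after 24 h dosing of transfected HepG2 cells. Activity in either direction fitted relative to DMSO control.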

[9] = ATG_PXRE_CIS: Attagene CIS-FACTORIAL HepG2 Assay for human Pregnane X Receptor Element (PXRE) (AID 2282957); details: HepG2 Attagene CIS-FACTORIAL PXRE reporter, mRNA; actives raise or lower the signal
Summary of the method: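 Fluorescent capillary electrophoresis of amplified reporter cDNA gave the signal, collected 24 h after dosing HepG2 cells that held transfected cis-element reporter constructs.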

[10] = ATG_PPRE_CIS: Attagene CIS-FACTORIAL HepG2 Assay for human Peroxisome Proliferator-activated Response Element (PPRE) (AID 2282958); details: HepG2 PPRE cis-element reporter, Attagene transcription factor profiling; actives raise or lower the signal
Summary of the method: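 HepG2 cells are transiently transfected with multiplexed cis-promoter reporter units to report endogenous PPAR activity. After 24 h dosing, reporter mRNA is read by RT-PCR and capillary electrophoresis. Fitting is bidirectional against DMSO.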

[11] = ATG_Sox_CIS: Attagene CIS-FACTORIAL HepG2 Assay for human SRY-box transcription factor (SOX) (AID 2282960); details: HepG2 Attagene cis-factorial SOX reporter, mRNA; actives raise or lower the signal
Summary of the method: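 HepG2 cells transiently transfected with multiple cis-regulated reporter units, then dosed for 24 h. Reporter mRNA quantified by RT-PCR, fluorescent labelling, HpaI digestion and capillary electrophoresis; bidirectional fit versus DMSO.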

[12] = molecular target: Transcription factor Sp1 (Homo sapiens) (UniProt P08047); test: ATG_Sp1_CIS: Attagene CIS-FACTORIAL HepG2 Assay for human Specificity Protein 1 (Sp1) (AID 2282961); details: HepG2 Sp1 cis-reporter transcription, actives raise or lower the signal
Summary of the method: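 HepG2 cells transiently transfected with multiplexed cis-regulated reporter constructs, chemical exposure 24 h. Reporter mRNA quantified by RT-PCR with capillary electrophoresis; bidirectional fit relative to DMSO.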

[13] = ATG_SREBP_CIS: Attagene CIS-FACTORIAL HepG2 Assay for human Sterol Regulatory Element Binding (SREBP) (AID 2282962); details: HepG2 Attagene cis-factorial SREBP reporter, mRNA; actives raise or lower the signal
Summary of the method: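 Endogenous SREBP activity read as cis-element-driven reporter transcript in transiently transfected HepG2, 24 h post-dosing; quantified via RT-PCR plus capillary electrophoresis of fluorescent fragments. Gain or loss of signal fitted relative to DMSO baseline.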

[14] = molecular target: Signal transducer and activator of transcription 3 (Homo sapiens) (UniProt P40763); test: ATG_STAT3_CIS: Attagene CIS-FACTORIAL HepG2 Assay for human Signal Transducer and Activator of Transcription 3 (STAT3) (AID 2282963); details: HepG2, Attagene cis-factorial STAT3 reporter transcription; actives raise or lower the signal
Summary of the method: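 Readout is reporter transcript quantified by RT-PCR and capillary electrophoresis, with 6-FAM primer extension and HpaI digestion. Total RNA is taken 24 h after dosing transiently transfected HepG2 carrying cis-regulated reporter units. Bidirectional fit against DMSO.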

[15] = ATG_TA_CIS: Attagene CIS-FACTORIAL HepG2 Assay for human TA Basal Promoter (AID 2282964); details: HepG2 Attagene CIS-factorial TA basal promoter reporter; actives raise or lower the signal
Summary of the method: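 HepG2 cells transiently transfected with multiplexed cis-promoter reporter units, dosed 24 h. Reporter mRNA measured by RT-PCR, 6-FAM labelling, HpaI digestion and capillary electrophoresis; bidirectional fit versus DMSO baseline, serving as background control.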

[16] = ATG_PBREM_CIS: Attagene CIS-FACTORIAL HepG2 Assay for human Phenobarbital-responsive Enhancer Module (PBREM) (AID 2282955); details: HepG2 PBREM cis-reporter, Attagene multiplexed transcription; actives raise or lower the signal
Summary of the method: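 HepG2 cells transiently transfected with multiple cis-regulated reporter units measure endogenous transcription factor activity; 24 h compound exposure. Reporter mRNA quantified by RT-PCR, fluorescent labelling, HpaI digestion and capillary electrophoresis; bidirectional fit versus DMSO.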

[17] = ATG_RORE_CIS: Attagene CIS-FACTORIAL HepG2 Assay for human RAR-related Orphan Receptor Element (RORE) (AID 2282959); details: HepG2 Attagene cis-factorial RORE reporter, mRNA; actives raise or lower the signal
Summary of the method: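 HepG2 cells carrying transiently transfected cis-regulated reporter units; RORE-driven reporter mRNA quantified 24 h post-dosing by RT-PCR, 6-FAM primer extension, HpaI digestion and capillary electrophoresis. Bidirectional fit versus DMSO.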

[18] = molecular target: Hypoxia-inducible factor 1-alpha (Homo sapiens) (UniProt Q16665); test: ATG_HIF1a_CIS: Attagene CIS-FACTORIAL HepG2 Assay for human Hypoxia Inducible Factor 1 (HIF1A) (AID 2282951); details: HepG2 Attagene cis-factorial HIF1a reporter transcription; actives raise or lower the signal
Summary of the method: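 HepG2 cells transiently transfected with multiple cis-regulated reporter transcription units measure endogenous transcription factor activity. After 24 h exposure, reporter mRNA is quantified by RT-PCR with 6-FAM labelling, HpaI digestion and capillary electrophoresis. Bidirectional fitting against DMSO.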

Measured: AC50

Chain of Hypoxia-inducible factor 1-alpha (Homo sapiens) (Q16665 whole entry, looked up): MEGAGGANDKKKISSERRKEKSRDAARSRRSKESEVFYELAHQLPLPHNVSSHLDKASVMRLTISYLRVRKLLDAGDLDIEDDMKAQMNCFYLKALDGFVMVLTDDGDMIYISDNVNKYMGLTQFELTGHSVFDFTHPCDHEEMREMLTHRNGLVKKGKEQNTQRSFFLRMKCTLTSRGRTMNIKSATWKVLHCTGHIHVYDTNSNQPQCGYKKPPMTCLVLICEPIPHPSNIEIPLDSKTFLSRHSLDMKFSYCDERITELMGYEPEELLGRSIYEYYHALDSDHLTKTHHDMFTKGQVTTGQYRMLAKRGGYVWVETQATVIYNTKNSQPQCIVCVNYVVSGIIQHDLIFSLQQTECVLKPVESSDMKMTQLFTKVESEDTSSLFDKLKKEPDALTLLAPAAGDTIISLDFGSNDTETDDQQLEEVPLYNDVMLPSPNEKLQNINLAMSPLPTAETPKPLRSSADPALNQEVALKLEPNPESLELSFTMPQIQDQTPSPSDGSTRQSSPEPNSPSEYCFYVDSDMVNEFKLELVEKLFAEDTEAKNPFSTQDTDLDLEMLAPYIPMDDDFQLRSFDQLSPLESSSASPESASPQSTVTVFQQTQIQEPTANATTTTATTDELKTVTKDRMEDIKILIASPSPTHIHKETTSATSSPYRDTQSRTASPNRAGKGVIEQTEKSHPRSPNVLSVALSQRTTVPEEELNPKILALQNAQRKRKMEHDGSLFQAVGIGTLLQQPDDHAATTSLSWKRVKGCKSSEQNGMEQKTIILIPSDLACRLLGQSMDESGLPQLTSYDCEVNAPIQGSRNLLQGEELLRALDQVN
Chain of Signal transducer and activator of transcription 3 (Homo sapiens) (P40763 whole entry, looked up): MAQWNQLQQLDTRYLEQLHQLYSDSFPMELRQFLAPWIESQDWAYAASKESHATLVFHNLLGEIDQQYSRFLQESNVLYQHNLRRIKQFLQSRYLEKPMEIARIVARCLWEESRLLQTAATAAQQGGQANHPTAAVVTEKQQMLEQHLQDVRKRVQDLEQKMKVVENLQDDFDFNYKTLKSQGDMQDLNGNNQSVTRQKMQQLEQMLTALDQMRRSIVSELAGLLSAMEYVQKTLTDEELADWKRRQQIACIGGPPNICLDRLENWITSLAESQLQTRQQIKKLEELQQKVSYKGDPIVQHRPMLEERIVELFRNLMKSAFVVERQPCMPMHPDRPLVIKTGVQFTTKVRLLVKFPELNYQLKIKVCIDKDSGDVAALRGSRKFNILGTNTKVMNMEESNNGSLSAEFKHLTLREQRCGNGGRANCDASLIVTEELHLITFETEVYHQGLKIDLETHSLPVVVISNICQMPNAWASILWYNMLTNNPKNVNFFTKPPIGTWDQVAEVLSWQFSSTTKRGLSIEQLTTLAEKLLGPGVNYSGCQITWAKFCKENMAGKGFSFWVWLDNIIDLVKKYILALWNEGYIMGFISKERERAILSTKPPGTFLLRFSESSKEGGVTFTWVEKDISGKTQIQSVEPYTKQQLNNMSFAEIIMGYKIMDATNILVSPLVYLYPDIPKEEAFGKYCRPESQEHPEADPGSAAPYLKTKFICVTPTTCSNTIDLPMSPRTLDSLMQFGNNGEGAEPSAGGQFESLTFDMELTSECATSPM
Chain of Paired box protein Pax-6 (Homo sapiens) (P26367 whole entry, looked up): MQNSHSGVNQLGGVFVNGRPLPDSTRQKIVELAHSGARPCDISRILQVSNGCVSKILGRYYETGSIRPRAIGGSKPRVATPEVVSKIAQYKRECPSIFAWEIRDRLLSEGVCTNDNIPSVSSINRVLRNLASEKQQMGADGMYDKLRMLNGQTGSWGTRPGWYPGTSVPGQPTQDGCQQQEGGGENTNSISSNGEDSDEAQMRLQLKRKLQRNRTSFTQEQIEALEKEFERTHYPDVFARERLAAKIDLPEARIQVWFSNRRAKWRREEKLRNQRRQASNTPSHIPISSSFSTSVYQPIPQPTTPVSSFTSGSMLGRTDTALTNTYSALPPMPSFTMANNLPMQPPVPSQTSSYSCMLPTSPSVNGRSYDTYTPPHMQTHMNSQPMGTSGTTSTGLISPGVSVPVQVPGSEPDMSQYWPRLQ
Chain of Heat shock factor protein 1 (Homo sapiens) (Q00613 whole entry, looked up): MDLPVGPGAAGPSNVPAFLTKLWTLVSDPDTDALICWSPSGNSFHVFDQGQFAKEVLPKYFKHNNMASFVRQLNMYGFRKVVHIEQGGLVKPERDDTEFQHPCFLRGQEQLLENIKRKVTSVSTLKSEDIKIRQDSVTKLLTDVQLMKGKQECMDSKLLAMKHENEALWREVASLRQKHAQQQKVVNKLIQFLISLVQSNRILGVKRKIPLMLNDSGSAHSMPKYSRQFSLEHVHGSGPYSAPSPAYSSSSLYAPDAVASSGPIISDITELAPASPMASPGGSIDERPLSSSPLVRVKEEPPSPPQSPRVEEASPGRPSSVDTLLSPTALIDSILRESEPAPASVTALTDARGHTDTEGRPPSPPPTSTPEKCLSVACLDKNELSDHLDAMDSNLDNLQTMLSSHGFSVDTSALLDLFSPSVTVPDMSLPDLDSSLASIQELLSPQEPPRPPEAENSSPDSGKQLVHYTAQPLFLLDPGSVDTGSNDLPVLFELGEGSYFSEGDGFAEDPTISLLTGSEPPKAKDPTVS
Chain of Hepatocyte nuclear factor 6 (Homo sapiens) (Q9UBC0 whole entry, looked up): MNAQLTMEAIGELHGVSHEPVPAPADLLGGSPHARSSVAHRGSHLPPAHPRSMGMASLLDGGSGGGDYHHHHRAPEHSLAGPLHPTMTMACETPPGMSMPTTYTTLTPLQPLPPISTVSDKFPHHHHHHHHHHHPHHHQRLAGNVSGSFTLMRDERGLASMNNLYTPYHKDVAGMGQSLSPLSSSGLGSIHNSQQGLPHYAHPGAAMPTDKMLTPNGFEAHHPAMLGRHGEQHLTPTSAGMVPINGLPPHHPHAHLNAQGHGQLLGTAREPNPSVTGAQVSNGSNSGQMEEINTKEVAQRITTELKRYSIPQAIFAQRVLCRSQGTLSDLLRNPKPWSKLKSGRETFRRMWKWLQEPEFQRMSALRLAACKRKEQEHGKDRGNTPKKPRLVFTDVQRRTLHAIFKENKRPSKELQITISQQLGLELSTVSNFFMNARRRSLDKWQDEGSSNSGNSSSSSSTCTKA
Chain of Transcription factor Sp1 (Homo sapiens) (P08047 whole entry, looked up): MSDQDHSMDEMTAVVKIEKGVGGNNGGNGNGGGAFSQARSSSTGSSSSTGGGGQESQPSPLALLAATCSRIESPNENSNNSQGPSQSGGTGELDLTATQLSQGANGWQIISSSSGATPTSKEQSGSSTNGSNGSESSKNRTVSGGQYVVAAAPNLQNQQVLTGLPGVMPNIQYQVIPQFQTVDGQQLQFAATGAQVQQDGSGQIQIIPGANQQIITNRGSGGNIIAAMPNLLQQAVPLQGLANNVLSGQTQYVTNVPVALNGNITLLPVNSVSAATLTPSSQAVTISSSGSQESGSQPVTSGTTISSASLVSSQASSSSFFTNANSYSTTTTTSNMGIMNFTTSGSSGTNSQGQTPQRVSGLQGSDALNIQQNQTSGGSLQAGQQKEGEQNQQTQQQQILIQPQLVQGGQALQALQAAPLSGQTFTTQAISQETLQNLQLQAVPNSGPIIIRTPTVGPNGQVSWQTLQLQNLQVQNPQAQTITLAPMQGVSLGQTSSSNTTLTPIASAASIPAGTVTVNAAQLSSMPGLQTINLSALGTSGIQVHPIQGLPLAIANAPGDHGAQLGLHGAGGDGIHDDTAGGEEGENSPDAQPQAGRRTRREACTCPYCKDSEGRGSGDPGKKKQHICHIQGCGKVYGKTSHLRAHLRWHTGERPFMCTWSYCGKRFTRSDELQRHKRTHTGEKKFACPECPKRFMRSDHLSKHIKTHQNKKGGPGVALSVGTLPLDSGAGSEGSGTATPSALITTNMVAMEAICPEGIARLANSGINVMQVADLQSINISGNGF

CCCCCCCCCCCCOC(C)=O
not listed: [16] | [17] | [18]
inactive: all other assays above

CCCCCCCC(=O)N(C)C
active: [9] 42.4 µM
not listed: [18]
inactive: all other assays above

C=C1CC/C=C(\C)CC[C@@H]2[C@@H]1CC2(C)C
active: [9] 26.6 µM
not listed: [4] | [10] | [14] | [15]
inactive: all other assays above

CCn1cc(C(=O)O)c(=O)c2ccc(C)nc21
not listed: [5] | [16] | [17] | [18]
inactive: all other assays above

C=C(C)C(N)=O
not listed: [3] | [4] | [5] | [10]
inactive: all other assays above

O=C(O)c1ccco1
not listed: [8] | [10] | [16] | [17] | [18]
inactive: all other assays above

CC(=O)OC(C)(C)C
not listed: [4] | [16]
inactive: all other assays above

CCC(C)(C)C1CCC(=O)CC1
active: [9] 5.24 µM
not listed: [4] | [8] | [16]
inactive: all other assays above

CCC(C)COC(=O)CC(C)C (stereo not given)
not listed: [3] | [4] | [17]
inactive: all other assays above

C=CC(=O)OCCCCCC
active: [9] 59.6 µM
not listed: [10] | [16] | [17] | [18]
inactive: all other assays above

c1ccc(Sc2ccccc2)cc1
active: [9] 62.7 µM
not listed: [4] | [10] | [16]
inactive: all other assays above

Nc1cc([N+](=O)[O-])ccc1C(=O)O
active: [6] 75 µM | [7] 71 µM | [9] 64.5 µM
not listed: [3]
inactive: all other assays above

N#CCCCC(C#N)CCC#N (stereo not given)
not listed: [16] | [18]
inactive: all other assays above

CCCCOCCOC(=O)c1ccccc1C(=O)OCCOCCCC
active: [7] 23.4 µM | [9] 5.46 µM
not listed: [3]
inactive: all other assays above

CCNC(=S)NCC
not listed: [5] | [18]
inactive: all other assays above

CC(=O)CC(C)(C)C1CCCCC1
active: [9] 30.7 µM
not listed: [18]
inactive: all other assays above

CC1=CCC(C(C)C)=CC1
not listed: [3] | [10] | [11] | [17]
inactive: all other assays above

O=C(O)c1ccccc1O
not listed: [3] | [10] | [11]
inactive: all other assays above

COc1ccccc1NC(=O)CC(C)=O
active: [9] 34.2 µM
not listed: [3] | [4] | [17] | [18]
inactive: all other assays above

CC(C)N1C(=O)c2ccccc2C1=O
active: [9] 37.2 µM
not listed: [3] | [8]
inactive: all other assays above

NCCN1CCNCC1
not listed: [4] | [8] | [15] | [18]
inactive: all other assays above

CCCCCCCCCCCCS
active: [9] 33.4 µM | [13] 33.4 µM
not listed: [3] | [4]
inactive: all other assays above

Nc1ccn([C@H]2CC[C@@H](CO)O2)c(=O)n1
not listed: [11] | [16] | [18]
inactive: all other assays above

C=CC(C)CCCC(C)(C)O (stereo not given)
not listed: [3] | [6]
inactive: all other assays above

O=[N+]([O-])c1cc(N(CCO)CCO)ccc1NCCO
not listed: [5] | [10] | [16] | [18]
inactive: all other assays above

CC(=O)OCC=C(C)CCC=C(C)CCC=C(C)C
active: [1] 164 µM | [2] 147 µM | [6] 72.3 µM | [7] 100 µM | [16] 175 µM | [9] 9.61 µM | [17] 164 µM | [11] 162 µM | [15] 100 µM
inactive: [3] | [18] | [5] | [10] | [12] | [13] | [14]

— PubChem BioAssay (EPA / NIEHS)
